The full list was thinned out, with hits kept by preference.
CD40 NFkB inh = CD40 pathway inhibition in BL2 cells; BL2 NF-kB luciferase reporter, CD40L-induced, 4 h; 0.94% of 83,000 active; AID 1053188; inhibition, % at 10 µM;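 active = mean inhibition of at least 50% with a set share of replicates also reaching that level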;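 note: 0% = neutral control wells and 100% = IKK inhibitor VII at 50 µM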
* hit, by the source's call; [ ] = another dose, or the depositor's remark.

SMILES | CD40 NFkB inh
CCN(CC)c1ccc(C(=O)O)cc1 | -1.7
COCC(=O)N1CC2(CCN(Cc3ccccc3)CC2)c2c([nH]c3cc(OC)ccc23)[C@H]1CO | -19.4[25 µM]
C[C@H]1CN([C@@H](C)CO)C(=O)c2c(c3ccccc3n2C)-c2ccccc2CO[C@H]1CN(C)S(=O)(=O)c1ccccc1 | 25.2
COc1ccccc1CNC(=O)C[C@H]1C[C@@H]2c3cc(NC(=O)Nc4ccccc4F)ccc3O[C@@H]2[C@@H](CO)O1 | -1.9[25 µM]
CCOc1ccc(S(=O)(=O)N2CCCC(C(=O)NCc3ccccn3)C2)cc1Cl (stereo not given) | -0.9
CNC[C@@H]1Oc2c(NC(=O)NC(C)C)cccc2C(=O)N(C)C[C@H]1C | 2.0
C[C@H](CO)N1C[C@H](C)[C@@H](CN(C)Cc2ccc(Oc3ccccc3)cc2)OCc2ccccc2-c2ccccc2C1=O | 69.3*[25 µM]
O=C(C1CCCC1)N1CC(=O)N2[C@H](CO)[C@H](c3ccc(-c4cccnc4)cc3)[C@H]2C1 | -3.4
S=C(NC1CC1)N1CCc2ccccc2C1 | 7.9
NC1=C(Br)C(=O)c2ncccc2C1=O | 70.1*
O=C1C(=Cc2cccc(F)c2)Cc2ccccc21 | -137.0
O=C(Nc1nc2ccccc2s1)c1ccc(OCC2CCCO2)cc1 (stereo not given) | 55.6*
C[C@@H]1CC=CC[C@@H](c2ccc3c(c2)OCO3)NC(=O)[C@H](C)N(C)C(=O)c2ccccc2O1 (mixture of isomers) | 13.4[25 µM]
C[C@H]1CN([C@@H](C)CO)C(=O)c2cccc(NS(=O)(=O)c3ccc(Cl)cc3)c2O[C@H]1CN(C)Cc1ccc(C(=O)Nc2ccccc2N)cc1 | -42.6[25 µM]
COC(=O)c1ccc2nc(NC(=O)C(C)(C)C)sc2c1 | 79.0*
COC(C(=O)Nc1ccc(S(=O)(=O)N2CCCCC2)cc1)c1ccccc1 (stereo not given) | -2.1
Cn1ccc(=O)c2cc([N+](=O)[O-])ccc21 | 1.0
O=C(Nc1nc2ccccc2s1)c1ccc(F)cc1 | -80.1
Cc1cc(O)c(C(C)C)cc1C1(c2cc(C(C)C)c(O)cc2C)OC(=O)c2ccccc21 | 38.7*
NS(=O)(=O)c1ccc(Cl)c(S(N)(=O)=O)c1 | 10.1
C[C@@H]1CN([C@@H](C)CO)C(=O)c2ccccc2-c2ccccc2CO[C@@H]1CN(C)C(=O)Cc1ccccc1 | -12.9[25 µM]
COc1cc(OC)c(C(=O)OCC(=O)Nc2c(C)n(C)n(-c3ccccc3)c2=O)cc1OC | 9.8
O=C1C(Br)=C(c2ccccc2)C(c2ccccc2)=C1c1ccccc1 | 82.0*
CO[C@H]1CN(C)C(=O)c2ccc(NC(=O)C3CC3)cc2OC[C@@H](C)N(Cc2cccnc2)C[C@H]1C | -0.2
COc1ccc(NC(=O)Nc2ccc3c(c2)C(=O)N([C@@H](C)CO)C[C@H](C)[C@@H](CN(C)S(=O)(=O)c2ccc(OC)cc2)O3)cc1 | -6.0
SMILES | CD40 NFkB inh
O=C1C=C(NCCc2cc(Br)c(O)c(Br)c2)C(=O)c2ncccc21 | 32.1
O=C(NC[C@@H]1N[C@@H](CO)[C@H]1c1ccc(C2=CCCCC2)cc1)c1cccc(F)c1 | -11.2
CCCN1[C@@H]2c3ccc(-c4ccccc4OC)c(=O)n3C[C@@H]2[C@@H](CO)[C@@H]1C(=O)N(C)C | -1.0[25 µM]
Cc1nc(C)c(C(=O)Nc2ncc([N+](=O)[O-])s2)o1 | 68.6*
N#C[C@@H]1[C@@H](c2ccccc2-c2ccc(F)cc2)[C@@H](CO)N1c1ncc(-c2ccccc2)s1 | 3.3[25 µM]
CC(=O)Nc1nccc(-c2cc(-c3ccccc3)no2)n1 | -89.7
Cn1cnc([N+](=O)[O-])c1S(=O)(=O)Oc1cccc2ccccc12 | 100.7*
CC(C)[C@H]1COCc2cn(nn2)CC[C@H](Cc2ccccc2)C(=O)N1 | 11.1
O=C(N/N=C/c1ccc[nH]1)c1ccc(O)cc1 | -38.7
O=C1NNC(=O)C1c1ccccc1 | 6.6
O=C(/C=C/c1ccccc1)Nc1cccc(C(=O)O)c1 | 82.0*
O=S(=O)(c1ccccc1)N1CC[C@@H]2[C@H]1c1cc(C#CC3CCCCC3)ccc1N[C@@H]2CO | -4.1[25 µM]
COc1ccccc1CN(C)C[C@@H]1OCc2ccccc2-c2c(n(C)c3ccccc23)C(=O)N([C@H](C)CO)C[C@H]1C | 15.8[25 µM]
C[C@H](CO)N1C[C@H](C)[C@H](CN(C)Cc2ccc(-c3ccccc3)cc2)OCc2cn(nn2)CCCC1=O | -0.6
COc1ccc(S(=O)(=O)N(C)C[C@@H]2Oc3ccc(NC(=O)Nc4ccc(C(F)(F)F)cc4)cc3C(=O)N([C@H](C)CO)C[C@H]2C)cc1 | 52.7*[25 µM]
O=C(C[C@@H]1C[C@@H]2c3cc(NC(=O)Nc4ccccc4F)ccc3O[C@@H]2[C@@H](CO)O1)NC1CCCCC1 | -9.2[25 µM]
CC(=NNC(=S)N1CC2CCC(CC2)C1)c1cccc(C)n1 | -19.9
O=C(Nc1ccc(Cl)c(S(=O)(=O)N2CCOCC2)c1)c1cn2ccccc2n1 | 5.8
O=C(CCCCC(=O)OC1CCCCC1)OC1CCCCC1 | -10.3
O=C1CCC(C(=O)OCC(=O)c2ccccc2)N1 (stereo not given) | 11.0
O=C(Cc1ccccc1)N1CC[C@H]2[C@H](CO)Nc3ccc(-c4cccc(F)c4)cc3[C@H]21 | 4.3[25 µM]
COc1cccc(C#Cc2ccc([C@@H]3[C@@H](C#N)N(C(=O)c4ccccn4)[C@@H]3CO)cc2)c1 | 1.1[25 µM]
CN1CCN(C(=O)C[C@@H]2C[C@@H]3c4cc(NC(=O)C5CCC5)ccc4O[C@@H]3[C@@H](CO)O2)CC1 | 2.4[25 µM]
C[C@@H]1CN([C@H](C)CO)C(=O)CCCn2cc(nn2)CO[C@H]1CN(C)Cc1ccc2c(c1)OCCN2C | -1.4[25 µM]
CC(=O)Nc1cccc2c1O[C@@H](CN(C)C(=O)NC(C)C)[C@H](C)CN(C)C2=O | -7.6
SMILES | CD40 NFkB inh
O=C(CN1CCCC1)N1c2ccccc2Sc2ccccc21 | 1.1
CN(C)C(=O)C[C@@H]1CC[C@@H]2[C@H](COc3ccc(NC(=O)C4CCC4)cc3C(=O)N2C)O1 | 8.4
CCCCC#Cc1nc(NC)c2ncn(C3OC(CO)C(O)C3O)c2n1 (stereo not given) | -3.7[25 µM]
N#C[C@@H]1[C@@H](c2ccccc2-c2ccccc2F)[C@H](CO)N1C(=O)C1CCC1 | -16.2[25 µM]
C/C=C/c1ccc(C2[C@@H]3CN(S(=O)(=O)c4cccc(OC)c4)C[C@H]2N3)cc1 (stereo not given in full) | 6.4[25 µM]
CNC[C@H]1Oc2ccc(NC(=O)NC(C)C)cc2CC(=O)N(C)C[C@H]1C | 0.3
O=C(COC(=O)c1ccccc1[N+](=O)[O-])c1ccc2c(c1)OCO2 | 88.0*
COc1cccc(C#Cc2ccc([C@H]3[C@@H](C#N)N(C(=O)c4ccccn4)[C@@H]3CO)cc2)c1 | 53.4*[25 µM]
O=C(/C=C/c1ccccc1)c1ccccc1 | -42.4
CC(=O)N(C)C[C@H]1Oc2c(cccc2N(C)C)C(=O)N(C)C[C@H]1C | -0.9
